Laboratory results: PubChem BioAssay (NCATS)
Values joined by “and” are separate entries in the source; they are usually repeats but may differ in a detail not shown here. Identical values can stand only once. Inconclusive results are not listed. Entries that show only a call come without a potency. Values without a mark were called inactive. Active and inactive are the calls of the source. Calls come from the whole dose curve; as a rule, active = well fitted inhibition curve with a large enough effect; inconclusive = small, poorly fitted or top-dose-only effect; inactive = flat fitted curve, though single readings scatter.

Columns and labels:
JCK = assay: qHTS profiling for inhibitors of Plasmodium falciparum proliferation (AID 504749); conditions: P. falciparum in erythrocytes, SYBR Green DNA, 72 h; series mostly up to 28.7 µM
In short: (§1)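 Three-day growth assay of blood-stage parasites in erythrocytes (0.3% parasitemia, 2.5% hematocrit) at 37 C, 5% CO2, quantified by SYBR Green DNA staining after overnight detergent lysis.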

N140 = assay: as above; conditions: P. falciparum in erythrocytes, SYBR Green DNA, 72 h; series mostly up to 28.7 µM
In short: as §1

P93_24 = assay: as above; conditions: P. falciparum in erythrocytes, SYBR Green DNA, 72 h; series mostly up to 28.7 µM
In short: as §1

P94_40 = assay: as above; conditions: P. falciparum in erythrocytes, SYBR Green DNA, 72 h; series mostly up to 28.7 µM
In short: as §1

PAD = assay: as above; conditions: P. falciparum in erythrocytes, SYBR Green DNA, 72 h; series mostly up to 28.7 µM
In short: as §1

PC15 = assay: as above; conditions: P. falciparum in erythrocytes, SYBR Green DNA, 72 h; series mostly up to 28.7 µM
In short: as §1

PC26 = assay: as above; conditions: P. falciparum in erythrocytes, SYBR Green DNA, 72 h; series mostly up to 28.7 µM
In short: as §1

PC49 = assay: as above; conditions: P. falciparum in erythrocytes, SYBR Green DNA, 72 h; series mostly up to 28.7 µM
In short: as §1

SC27B = assay: as above; conditions: P. falciparum in erythrocytes, SYBR Green DNA, 72 h; series mostly up to 28.7 µM
In short: as §1

TAB109 = assay: as above; conditions: P. falciparum in erythrocytes, SYBR Green DNA, 72 h; series mostly up to 28.7 µM
In short: as §1

TAB113 = assay: as above; conditions: P. falciparum in erythrocytes, SYBR Green DNA, 72 h; series mostly up to 28.7 µM
In short: as §1

TAB165 = assay: as above; conditions: P. falciparum in erythrocytes, SYBR Green DNA, 72 h; series mostly up to 28.7 µM
In short: as §1

W2 = assay: as above; conditions: P. falciparum in erythrocytes, SYBR Green DNA, 72 h; series mostly up to 28.7 µM
In short: as §1

CRL-7250 = normal cell line; assay: Cytotoxic Profiling of Annotated Libraries Using Quantitative High-Throughput Screening (AID 1296008); conditions: Five cell lines viability, CellTiter-Glo ATP luminescence, 48-72 h; max response: hits give low values; note: potency is the fitted concentration of half-maximal effect
In short: (§2)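 Cytotoxicity was measured as CellTiter-Glo ATP luminescence, read after 10 min at room temperature. Compound treatment of the cells lasted 48 or 72 hr at 37 degrees Celsius in a qHTS format.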

HaCat [1] = assay: as above; conditions: Five cell lines viability, CellTiter-Glo ATP luminescence, 48-72 h; max response: hits give low values
In short: as §2

KB-3-1 = assay: as above; conditions: Five cell lines viability, CellTiter-Glo ATP luminescence, 48-72 h; max response: hits give low values
In short: as §2

NIH3T3 = assay: as above; conditions: Five cell lines viability, CellTiter-Glo ATP luminescence, 48-72 h; max response: hits give low values
In short: as §2

HACAT [2] = assay: qHTS assay to identify novel small-molecules to repurpose for Merkel cell carcinoma treatment (AID 1296009); conditions: MCC and control cell lines, CellTiter-Glo viability, 72 h; at 44.8 µM (top of the series) unless noted
In short: (§3)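 After compound transfer in DMSO, plates were kept 72 hr at 37 degree celsius. Luminescent ATP signal from CellTiter-Glo served as viability measure, normalized against DMSO and no-cell controls.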

HEK293T = assay: as above; conditions: MCC and control cell lines, CellTiter-Glo viability, 72 h; at 44.8 µM (top of the series) unless noted
In short: as §3

HEK293 = assay: Cytotoxic Profiling of Annotated Libraries Using Quantitative High-Throughput Screening (AID 1296008); conditions: Five cell lines viability, CellTiter-Glo ATP luminescence, 48-72 h; max response: hits give low values; note: potency is the fitted concentration of half-maximal effect
In short: as §2
Note: nearly all actives have a fitted effect of over 60% in size.

SMILES: N#CC(c1ccc(Cl)cc1)c1c(Cl)cc(-n2ncc(=O)[nH]c2=O)cc1Cl (stereo not given)
- outcome (JCK): inactive
- Potency (N140): inactive
- Potency (P93_24): inactive
- Potency (P94_40): inactive
- Potency (PAD): inactive
- outcome (PC15): inactive
- Potency (PC26): inactive
- outcome (PC49): inactive
- Potency (SC27B): inactive
- Potency (TAB109): inactive
- Potency (TAB113): inactive
- Potency (TAB165): inactive
- Potency (W2): inactive
- max response (CRL-7250): -3.43%
- outcome (HaCat [1]): inactive
- max response (KB-3-1): 0.338%
- max response (NIH3T3): -0.315%
- outcome (HACAT [2]): inactive

SMILES: CN(C)CCOc1cc(-c2cn[nH]c2)ccc1NC(=O)C1COc2ccccc2O1 (stereo not given)
- outcome (CRL-7250): inactive
- outcome (HaCat [1]): inactive
- max response (KB-3-1): -7.59% and -3.43%
- max response (NIH3T3): -6.62%
- outcome (HACAT [2]): inactive

SMILES: CCCCCCOC(=O)N=C(N)c1ccc(NCc2nc3cc(C(=O)N(CCC(=O)OCC)c4ccccn4)ccc3n2C)cc1
- max response (CRL-7250): -14.3%
- outcome (HaCat [1]): inactive
- max response (KB-3-1): 5.67%
- max response (NIH3T3): 3.96%
- outcome (HACAT [2]): inactive

SMILES: CN(C)c1ccccc1CN1CCCN(Cc2ccccc2N(C)C)C1c1ccncc1
- outcome (CRL-7250): inactive
- outcome (HaCat [1]): inactive
- outcome (KB-3-1): inactive
- max response (NIH3T3): -1.17%
- outcome (HACAT [2]): inactive

SMILES: CC=C1C2C=C(C)CC1(N)c1ccc(=O)[nH]c1C2 (stereo not given)
- max response (CRL-7250): 3.51%
- outcome (HaCat [1]): inactive
- max response (KB-3-1): 3.2%
- max response (NIH3T3): -12.9%
- outcome (HACAT [2]): inactive

SMILES: COc1cc2ncnc(Nc3cc(Br)c(O)c(Br)c3)c2cc1OC
- max response (CRL-7250): -9.02% and 1.18%
- max response (HaCat [1]): -28.8%
- outcome (KB-3-1): inactive
- max response (NIH3T3): -4.77%
- outcome (NIH3T3): inactive
- outcome (HEK293T): inactive

SMILES: CN1CCN2c3ncccc3Cc3ccccc3C2C1 (stereo not given)
- outcome (JCK): inactive
- Potency (P94_40): inactive
- outcome (PC15): inactive
- outcome (PC49): inactive
- Potency (SC27B): inactive
- Potency (TAB109): inactive
- Potency (TAB113): inactive
- Potency (TAB165): inactive
- max response (CRL-7250): -0.363%
- max response (HaCat [1]): -6.78%
- max response (KB-3-1): -7.74% and 1.92%
- outcome (NIH3T3): inactive

SMILES: CCC[C@H](N[C@@H](C)C(=O)N1[C@@H]2CCCC[C@H]2C[C@H]1C(=O)O)C(=O)OCC
- max response (CRL-7250): 2.7%
- outcome (HaCat [1]): inactive
- max response (KB-3-1): -1.21%
- max response (NIH3T3): -10.8%
- outcome (HACAT [2]): inactive

SMILES: O=[N+]([O-])c1ccc(Nc2ccccc2-c2ccccc2)c2nonc12
- max response (CRL-7250): -7.85%
- outcome (HaCat [1]): inactive
- max response (KB-3-1): -18.3%
- max response (NIH3T3): -25.2%
- outcome (HACAT [2]): inactive

SMILES: CCCCC(C)(C)[C@H](O)C=C[C@H]1[C@H](O)CC(=O)[C@H]1CC=CCCCC(=O)O
- max response (CRL-7250): -10.4%
- outcome (HaCat [1]): inactive
- outcome (KB-3-1): inactive
- outcome (HACAT [2]): inactive

SMILES: CC(C)CN(C[C@@H](O)[C@H](Cc1ccccc1)NC(=O)O[C@H]1CO[C@H]2OCC[C@H]21)S(=O)(=O)c1ccc(N)cc1
- outcome (JCK): inactive
- Potency (P93_24): inactive
- Potency (P94_40): inactive
- outcome (PC15): inactive
- Potency (PC26): inactive
- outcome (PC49): inactive
- Potency (SC27B): inactive
- Potency (TAB109): inactive
- Potency (TAB113): inactive
- Potency (TAB165): inactive
- max response (CRL-7250): -22%
- max response (HaCat [1]): -16.8%
- outcome (KB-3-1): inactive
- outcome (NIH3T3): inactive

SMILES: CN1CCN(c2cccc(Nc3nc4c(-c5ccc(S(C)(=O)=O)cc5)cccn4n3)c2)CC1
- Potency (HEK293): 9.2 µM (active)
- Potency (HaCat [1]): 14.8 µM (active) and 5.17 µM (active)
- outcome (KB-3-1): inactive
- max response (NIH3T3): -10.8% and -33.2%

SMILES: N=C1SC(=Cc2ccc(-c3ccc4c(c3)C(=O)NC4=O)o2)C(=O)N1c1ccc(Br)cc1
- max response (HEK293): 1.89%
- outcome (HaCat [1]): inactive
- outcome (KB-3-1): inactive
- max response (NIH3T3): 1.79%
- outcome (HACAT [2]): inactive

SMILES: CC(C)(C)c1nc(-c2cccc(NS(=O)(=O)c3c(F)cccc3F)c2F)c(-c2ccnc(N)n2)s1
- max response (HEK293): -10.3%
- max response (HaCat [1]): -2.38%
- max response (KB-3-1): -15.7% and -13.9%
- max response (NIH3T3): -11.1% and -2.7%

SMILES: CNC1CCC(N(Cc2cccc(-c3ccncc3)c2)C(=O)c2sc3ccccc3c2Cl)CC1 (stereo not given)
- Potency (HEK293): 8.33 µM (active) and 7.31 µM (active)

SMILES: O=C(Nc1cccc2c(=O)cc(-c3nn[nH]n3)oc12)c1ccc(OCCCCc2ccccc2)cc1
- Potency (HEK293): 18.7 µM (active)
- outcome (HaCat [1]): inactive
- max response (KB-3-1): -16.8%
- max response (NIH3T3): -4.19%
- outcome (HACAT [2]): inactive

SMILES: Cc1nn(Cc2ccccc2Cl)c(C)c1CN(C)CC(O)COc1ccc(Cl)cc1 (stereo not given)
- Potency (HEK293): 18.7 µM (active)

SMILES: C[C@H]1[C@H](O)O[C@@H]2O[C@@]3(C)CC[C@@H]4[C@H](C)CC[C@@H]1[C@@]24OO3
- Potency (HEK293): 3.32 µM (active)
- max response (HaCat [1]): -7.84%
- Potency (KB-3-1): 20.9 µM (active)

SMILES: O=C(Nc1cccc(C(F)(F)F)c1)Nc1cc(S(=O)(=O)NC2CC2)ccc1-c1ccsc1
- max response (CRL-7250): -35.6%
- max response (HaCat [1]): -22.2%
- max response (NIH3T3): -27%

SMILES: CC(C)(C)c1[nH]cnc1C=c1[nH]c(=O)c(=Cc2ccccc2)[nH]c1=O
- Potency (CRL-7250): 0.0038 µM (active)
- Potency (KB-3-1): 2.41e-05 µM (active)
- max response (NIH3T3): -78.6%

SMILES: CNC(=O)c1cc(Oc2ccc(NC(=O)Nc3ccc(Cl)c(C(F)(F)F)c3)c(F)c2)ccn1
- Potency (HEK293): 7.43 µM (active)
- outcome (HaCat [1]): inactive
- max response (KB-3-1): 1.15%
- max response (NIH3T3): -27%
- outcome (HACAT [2]): inactive

SMILES: O=C(Nc1cccc(Cl)c1)Nc1ncc(CCNc2ncnc3ccsc23)s1
- Potency (HEK293): 16.6 µM (active)
- Potency (HaCat [1]): 2.09 µM (active)
